# PubChem BioAssay (NCI)
# About 83,000 compounds went through this panel and 20% of them were active in at least one assay; those are over-represented in the sample as a whole.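 For each line, cells grew in 96-well plates with the test compound present at a single concentration for 48 hours.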 Active and inactive are the calls of the source. Rule for the calls: active = growth percent below 10; inactive = the rest.
# System: COLO 205 colon
# Test: NCI-60 one-dose screen, 48 h (100 = growth as untreated, 0 = no growth, -100 = all killed)
# Conditions: 10 µM unless noted
row,SMILES,growth
1,COC(=O)C1=Nc2ccc(F)cc2/C1=C\c1sc(Nc2ccc(O)cc2)nc1O,101% (inactive)
2,COc1ccc(OC)c(Nc2nnc(-c3ccc(Cl)cc3)o2)c1,99.1% (inactive)
3,O=C(OC[C@@H]1CO1)c1cccc2c(=O)c3ccccc3[nH]c12,-37.3% (active)
4,CNC(=O)c1c(NC(=O)c2ccc(C(C)(C)C)cc2)sc2c(CN(C)C)c(O)ccc12,-68.5% (active)
5,C=C1C(=O)O[C@H]2[C@H]1CC/C(COC(=O)c1cc3cc(F)ccc3[nH]1)=C\CC[C@@]1(C)O[C@@H]21,-68.7% (active)
6,COc1ccc2[nH]cc(-c3nc(-c4cn(C)c5ccncc45)cs3)c2c1,96.2% (inactive)
7,Brc1ccc(-c2cnc3nonc3n2)cc1,71.3% (inactive)
8,CC(C)CN1CC(C(=O)Nc2ccc3c(c2)-c2ccccc2C3)CC1=O (stereo unspecified),87.7% [50 µM] (inactive)
9,COc1cc2ncnc(Nc3ccc(F)c(Cl)c3)c2cc1OCC(=O)N1CCN(c2ccc(F)cc2)CC1,101% (inactive)
10,COc1ccc(-c2cn(-c3ccc(Cl)cc3)c(SCC(=O)c3ccc([N+](=O)[O-])cc3)n2)cc1,110% (inactive)
11,CCN(CC)S(=O)(=O)c1ccc(S(=O)(=O)N2CCC[C@@H](C(=O)N3CCN(C(=O)OC(C)(C)C)CC3)C2)cc1,108% (inactive)
12,O=C(c1ccc(Cl)cc1Cl)N1c2ccccc2Sc2ccccc21,45% (inactive)
13,N#C/C(=C\c1ccc(-c2ccc(Cl)cc2)o1)c1ccc(Cl)cc1,77.1% (inactive)
14,COc1ccc(C2CC(c3ccc(Nc4nc(Nc5ccc(F)cc5)nc(Nc5ccc(F)cc5)n4)cc3)=NN2C(C)=O)cc1 (stereo unspecified),111% (inactive)
15,CCN(CC)CCOc1nc2c3ccc(Cl)cc3nn2c2ccccc12,4.4% (active)
16,COc1cc2c(cc1O)[C@@]1(C)[C@H](c3ccccc3Br)OC(=O)N1CC2,117% (inactive)
17,CC(C)(C)c1cc(C=Nc2cccc(C(F)(F)F)c2)c(O)c(C(C)(C)C)c1,119% (inactive)
18,CCCCCCNc1nc(NCCCCCC)c2[nH]c(NCCCCCC)nc2n1,-2.12% (active)

row,SMILES,growth
1,COc1ccc(C2C(C#N)=C(N)Oc3c2sc2c(Br)cccc32)cc1 (stereo unspecified),2.31% (active)
2,CC(/C=C1\SC(=S)N(CC(=O)NC(Cc2c[nH]c3ccccc23)C(=O)O)C1=O)=C\c1ccccc1 (stereo unspecified),116% (inactive)
3,CCOC(=O)c1c(NC(=O)c2ccc(OC)cc2)sc2c(CN(C)C)c(O)ccc12,55.3% (inactive)
4,O=C(CCCCl)NNc1nccc(Nc2ccc(S(=O)(=O)Nc3ccncc3)cc2)n1,111% (inactive)
5,Nc1ncnc2c1c(-c1ccc(Oc3ccccc3)cc1)nn2CC1SSCC1O (stereo unspecified),35.2% (inactive)
6,COc1ccc(NC(=O)c2sc3nc(C)c(C(O)c4ccccc4)cc3c2N)cc1 (stereo unspecified),-5.84% (active)
7,COc1cccc(C(=O)OCC(O)C(=O)NC23CC4CC(CC(C4)C2)C3)c1 (stereo unspecified),111% (inactive)
8,O=C(NCc1ccccc1O)c1cccc2ccccc12,106% (inactive)
9,CCn1cc(C(=O)NN=C2CCCCCC2)c(=O)c2ccc(C)nc21,97.8% (inactive)
10,Nc1c(C(=O)Nc2ccccn2)sc2nc3c(cc12)C(O)CCC3 (stereo unspecified),23.6% (inactive)
11,COc1ccc(NC(=O)c2ccc(C(=O)Nc3ccc(OC)cc3OC)cc2)c(OC)c1,115% (inactive)
12,O=C(Nc1ncc(Cc2ccccc2Cl)s1)c1cccs1,85.8% (inactive)
13,COc1ccc2nc3ccccc3c(NCc3ccccc3)c2c1,-19.1% (active)
14,Fc1ccc(COc2ccc(Nc3ncnc4sc5c(c34)CCCC5)cc2)cc1,103% (inactive)
15,N#Cc1c(N2CCOCC2)nc(=S)[nH]c1-c1ccccc1,77.3% (inactive)
16,O=C1CCC(C(=O)NN(c2ccccc2)c2ccccc2)N1 (stereo unspecified),111% (inactive)
17,C/C(C=O)=C\c1ccc2c(c1)OCO2,118% (inactive)
18,C/C(=N\Nc1nc(C)cs1)c1cc2ccccc2o1,110% (inactive)

# System: DU-145 prostate
# Test: as above
# Conditions: 10 µM unless noted
row,SMILES,growth
1,COC(=O)C1=Nc2ccc(F)cc2/C1=C\c1sc(Nc2ccc(O)cc2)nc1O,93.9% (inactive)
2,COc1ccc(OC)c(Nc2nnc(-c3ccc(Cl)cc3)o2)c1,70% (inactive)
3,O=C(OC[C@@H]1CO1)c1cccc2c(=O)c3ccccc3[nH]c12,-20.8% (active)
4,CNC(=O)c1c(NC(=O)c2ccc(C(C)(C)C)cc2)sc2c(CN(C)C)c(O)ccc12,24.7% (inactive)
5,C=C1C(=O)O[C@H]2[C@H]1CC/C(COC(=O)c1cc3cc(F)ccc3[nH]1)=C\CC[C@@]1(C)O[C@@H]21,-93.1% (active)
6,COc1ccc2[nH]cc(-c3nc(-c4cn(C)c5ccncc45)cs3)c2c1,2.58% (active)
7,Brc1ccc(-c2cnc3nonc3n2)cc1,87.7% (inactive)
8,CC(C)CN1CC(C(=O)Nc2ccc3c(c2)-c2ccccc2C3)CC1=O (stereo unspecified),80% [50 µM] (inactive)
9,COc1cc2ncnc(Nc3ccc(F)c(Cl)c3)c2cc1OCC(=O)N1CCN(c2ccc(F)cc2)CC1,60.5% (inactive)
10,COc1ccc(-c2cn(-c3ccc(Cl)cc3)c(SCC(=O)c3ccc([N+](=O)[O-])cc3)n2)cc1,102% (inactive)
11,CCN(CC)S(=O)(=O)c1ccc(S(=O)(=O)N2CCC[C@@H](C(=O)N3CCN(C(=O)OC(C)(C)C)CC3)C2)cc1,61.2% (inactive)
12,O=C(c1ccc(Cl)cc1Cl)N1c2ccccc2Sc2ccccc21,65.2% (inactive)
13,COc1ccc(C2C3=C(COC3=O)N(CCO)c3cc4c(cc32)OCCO4)cc1OC (stereo unspecified),14.6% (inactive)
14,N#C/C(=C\c1ccc(-c2ccc(Cl)cc2)o1)c1ccc(Cl)cc1,82.1% (inactive)
15,COc1ccc(C2CC(c3ccc(Nc4nc(Nc5ccc(F)cc5)nc(Nc5ccc(F)cc5)n4)cc3)=NN2C(C)=O)cc1 (stereo unspecified),115% (inactive)
16,CCN(CC)CCOc1nc2c3ccc(Cl)cc3nn2c2ccccc12,26.4% (inactive)
17,COc1cc2c(cc1O)[C@@]1(C)[C@H](c3ccccc3Br)OC(=O)N1CC2,101% (inactive)
18,CC(C)(C)c1cc(C=Nc2cccc(C(F)(F)F)c2)c(O)c(C(C)(C)C)c1,107% (inactive)
19,CCCCCCNc1nc(NCCCCCC)c2[nH]c(NCCCCCC)nc2n1,84.6% (inactive)
20,COc1ccc(C2C(C#N)=C(N)Oc3c2sc2c(Br)cccc32)cc1 (stereo unspecified),21.4% (inactive)

row,SMILES,growth
1,CC(/C=C1\SC(=S)N(CC(=O)NC(Cc2c[nH]c3ccccc23)C(=O)O)C1=O)=C\c1ccccc1 (stereo unspecified),112% (inactive)
2,CCOC(=O)c1c(NC(=O)c2ccc(OC)cc2)sc2c(CN(C)C)c(O)ccc12,84.3% (inactive)
3,O=C(CCCCl)NNc1nccc(Nc2ccc(S(=O)(=O)Nc3ccncc3)cc2)n1,103% (inactive)
4,Nc1ncnc2c1c(-c1ccc(Oc3ccccc3)cc1)nn2CC1SSCC1O (stereo unspecified),49% (inactive)
5,COc1ccc(NC(=O)c2sc3nc(C)c(C(O)c4ccccc4)cc3c2N)cc1 (stereo unspecified),14.1% (inactive)
6,COc1cccc(C(=O)OCC(O)C(=O)NC23CC4CC(CC(C4)C2)C3)c1 (stereo unspecified),106% (inactive)
7,O=C(CBr)CN1C(=O)c2ccccc2C1=O,104% (inactive)
8,O=C(NCc1ccccc1O)c1cccc2ccccc12,95.6% (inactive)
9,CCn1cc(C(=O)NN=C2CCCCCC2)c(=O)c2ccc(C)nc21,89.2% (inactive)
10,Nc1c(C(=O)Nc2ccccn2)sc2nc3c(cc12)C(O)CCC3 (stereo unspecified),25% (inactive)
11,COc1ccc(NC(=O)c2ccc(C(=O)Nc3ccc(OC)cc3OC)cc2)c(OC)c1,94.6% (inactive)
12,O=C(Nc1ncc(Cc2ccccc2Cl)s1)c1cccs1,82.6% (inactive)
13,COc1ccc2nc3ccccc3c(NCc3ccccc3)c2c1,22.5% (inactive)
14,Fc1ccc(COc2ccc(Nc3ncnc4sc5c(c34)CCCC5)cc2)cc1,96.8% (inactive)
15,COc1ccc(C2=Nc3c/c(=C\c4c(O)[nH]c5cc(Cl)ccc45)ccc3=N2)cc1,76.8% (inactive)
16,N#Cc1c(N2CCOCC2)nc(=S)[nH]c1-c1ccccc1,87.6% (inactive)
17,O=C1CCC(C(=O)NN(c2ccccc2)c2ccccc2)N1 (stereo unspecified),101% (inactive)
18,C/C(C=O)=C\c1ccc2c(c1)OCO2,108% (inactive)
19,COc1cc2c(/C=C3\C(=O)Nc4ccccc43)c(C(=O)O)[nH]c2cc1C,118% (inactive)
20,C/C(=N\Nc1nc(C)cs1)c1cc2ccccc2o1,107% (inactive)
